Assay outcomes as filed in PubChem.
Only a sample is shown.
aSyn UTR act: Activators working through SNCA 5'UTR binding (MLPCN). alpha-synuclein 5'UTR reporter, activators screen. activity score, % (tested at 7.5 µM), hits read low. 7.1% of 300,000 active; in the data active = activity score below about -60%
Each line names hits and unclear results; the compound was inactive in the other large screens.

CCc1ccc(Nc2nnc(SCC(=O)NCCN3C(=O)CSC3=O)s2)cc1	aSyn UTR act -65
CCc1ccc(C(=O)c2cc3ccc(O)cc3oc2=O)cc1	aSyn UTR act -106
Cc1cc2ncn(/N=C/c3ccc([N+](=O)[O-])s3)c2cc1C	aSyn UTR act -117
Cc1csc(NC(=O)c2ccc(Cl)nc2)n1	aSyn UTR act -93
COc1ccc(OC)c(Nc2nc(-c3sc(NC(=O)CC(C)C)nc3C)cs2)c1	none
COc1cccc(NC(=O)CSc2ccccn2)c1	aSyn UTR act -144
CCC(=O)c1ccc(N2CCCCC2)c(F)c1	aSyn UTR act -68.0
C/C(=N\Nc1ccccc1[N+](=O)[O-])c1ccc(N2CCOCC2)cc1	aSyn UTR act -82
CC(=O)Nc1ccc(NC(=O)c2ccccc2F)cc1	aSyn UTR act -81
O=C(Nc1nc2c(ccc3ccccc32)s1)c1ccco1	aSyn UTR act -293.2
Nc1c(C(=O)Nc2ccc(Cl)cc2)oc2ccccc12	aSyn UTR act -252.7
Cc1ccc(N=C2NC(=O)/C(=C/c3cccn3C)S2)cc1C	aSyn UTR act -127
COc1ccc2nc(-n3c(C)ccc3C)sc2c1	aSyn UTR act -62.2
Cc1csc(NC(=O)c2ccc(N3CCCC3=O)cc2)n1	none
CC1Cc2ccccc2N1C(=O)COc1ccc2c(c1)OCO2 (stereo not drawn)	aSyn UTR act -91
COc1ccc(-n2nc3cc(C)c(N)cc3n2)cc1Cl	aSyn UTR act -141.9
CCOC(=O)c1cnc2c(OC)cccc2c1N1CCN(c2ccccc2OC)CC1	none
O/N=C/c1ccc(OCc2ccccc2)c(Cl)c1	aSyn UTR act -104
N/C(=N\c1nc2ccccc2o1)NC(=O)c1ccc(Cl)cc1	aSyn UTR act -87
CCCCc1ccc(-c2nc(NC(=O)C3C4CCC(O4)C3C(=O)O)sc2C)cc1 (stereo not drawn)	aSyn UTR act -128
Cc1ccc(-c2cc(-c3cccc(F)c3)n[nH]2)c(O)c1	aSyn UTR act -154
O=C(NCC(=O)N1CCc2ccccc2C1)c1ccccc1Cl	aSyn UTR act -101.1
c1cncc(Nc2nc(-c3cccs3)cs2)c1	aSyn UTR act -218
CCOc1ccc2oc(C(=O)NCC3CCCO3)c(C)c2c1 (stereo not drawn)	aSyn UTR act -100
CC(=O)Nc1ccc(-c2cn3c(n2)SCC3)cc1	aSyn UTR act -83
COc1ccc(Nc2nnc(SCC3CCCO3)s2)cc1 (stereo not drawn)	aSyn UTR act -105
c1ccc2c3c([nH]c2c1)-c1[nH]ncc1CC3	aSyn UTR act -116.8
CCn1c(C)cc(/C=C2/SC(=O)N(C(C)C(=O)OC)C2=O)c1C (stereo not drawn)	aSyn UTR act -156
O=C(Nc1ccc(CN2CCOCC2)cc1)c1ccc(F)cc1	aSyn UTR act -117
O=C(/C=C/c1ccc(OCCCF)cc1)N1CCOCC1	aSyn UTR act -69.9
O=C(Cn1ncc(N2CCOCC2)c(Cl)c1=O)c1ccc(Cl)cc1	aSyn UTR act -105.3
Cn1cnc2cc(NCc3ccc(Cl)cc3)ccc21	aSyn UTR act -101
O=C(/C=C/c1ccccc1)NC(=S)Nc1ccccc1O	aSyn UTR act -242.0
Brc1ccc2nc(-c3cccs3)c(NCC3CCCO3)n2c1 (stereo not drawn)	aSyn UTR act -174.9
CC1(C)CN=c2s/c(=C\c3ccc(Cl)cc3)c(=O)n2C1	aSyn UTR act -111
CCOC(=O)c1cccc(NC(=O)c2cccs2)c1	aSyn UTR act -64.9
COC(=O)c1cnc(SCc2ccc(Cl)cc2)n1C	aSyn UTR act -70.1
O=C(c1ccc(-c2ccc(Cl)cc2Cl)o1)N1CCOCC1	aSyn UTR act -104
O=C(Nc1ccc(-n2cnnn2)cc1)c1cn2ccccc2n1	aSyn UTR act -88.5
COC(=O)C1=C(N)Oc2cc(N(C)C)ccc2C1c1ccccc1OC (stereo not drawn)	none
Cc1ccc(S(=O)(=O)N(C)CC(=O)N/N=C/c2ccc(C)o2)cc1	none
COC(=O)c1ccccc1NC(=O)c1cccc(COc2ccccc2Cl)c1	aSyn UTR act -505
Cc1ccc(NC(=O)CSc2n[nH]c(-c3ccccn3)n2)cc1	none
CC(=O)Nc1cccc(NC(=O)c2cc(-c3cccnc3)nc3ccc(Br)cc23)c1	aSyn UTR act -62
CCOC(=O)c1nn(-c2ccc(C)cc2)cc1O	aSyn UTR act -62
C/C(=N\NC(=O)c1ccccc1)c1cccc(Br)c1	aSyn UTR act -110
O=C(/C=C/c1ccco1)Nc1cccnc1Cl	aSyn UTR act -130
COc1ccc(OCc2cc(C(=O)N3CCCCCC3)no2)c(Cl)c1	aSyn UTR act -90
Fc1cnc(N2CCc3ccccc32)nc1N1CCc2ccccc21	aSyn UTR act -82
Cc1ccccc1OC(C)C(=O)Nc1ccc2c(c1)OCCO2 (stereo not drawn)	aSyn UTR act -71.4
CC1=NN(c2ccccc2)C(=O)/C1=C\C=C\c1ccccc1	aSyn UTR act -127
C=CCOc1ccc(C(=O)Nc2ccc(OCC)cc2)cc1	aSyn UTR act -70
CCOC(=O)c1ccc(NC(=O)c2ccccc2C)cc1	aSyn UTR act -156
CC(=O)c1ccc(Nc2ncnc3c2oc2ccccc23)cc1	aSyn UTR act -90
Cc1ccccc1Nc1nnc(SCC(=O)Nc2ccccc2[N+](=O)[O-])s1	aSyn UTR act -81
COc1ccc(-n2ncc3c(SCC(=O)N4CCN(c5ccccc5OC)CC4)ncnc32)cc1	aSyn UTR act -74
CC(=O)NCCc1nc2cc(NC(=O)COc3cccc(C)c3)ccc2n1C	aSyn UTR act -62
COc1ccc(-c2cc(C(=O)NC(C)C)no2)cc1	aSyn UTR act -71
Nc1n[nH]c(N)c1N=Nc1ccc2c(c1)OCO2	aSyn UTR act -229
Cc1ccsc1/C=N/NC(=O)c1ccccn1	aSyn UTR act -151
Cc1sc(NC(=O)c2ccc(Cl)s2)c(C(N)=O)c1C	aSyn UTR act -284
C#Cc1cccc(NC(=O)CSc2nnc(-c3ccc(C(F)(F)F)cn3)o2)c1	aSyn UTR act -124
Cc1cccc(-n2ncc3c(N)ncnc32)c1	aSyn UTR act -74
CC1CCCN(C(=O)COc2ccc3c(c2)OCO3)C1 (stereo not drawn)	aSyn UTR act -69
O=C(c1cc(-c2ccc(Cl)cc2Cl)on1)N1CCCCCC1	aSyn UTR act -71
Cc1cccc(NC(=O)c2ccc(Cl)c(S(=O)(=O)N3CCCCC3)c2)n1	aSyn UTR act -79
COC(=O)c1ccc(/C(O)=C(\C#N)c2nc3ccccc3s2)cc1	aSyn UTR act -150
O=C(c1cc2c(s1)-c1ccccc1OC2)N1CCc2ccccc2C1	aSyn UTR act -89
COc1ccccc1C(=O)Nc1nc2ccc(S(C)(=O)=O)cc2s1	aSyn UTR act -118
O=C(Nc1cc2c(cc1Br)OCCO2)c1cccs1	aSyn UTR act -141.9
C#CC(=O)N(c1ccc(OC)cc1OC)C(C(=O)NC1CCCC1)c1cccs1 (stereo not drawn)	none
CC(C)(C)c1ccc(-c2nnc(N)s2)cc1	aSyn UTR act -65
COc1ccc(N=c2cc(-c3ccc(O)cc3)oc3ccccc23)cc1	aSyn UTR act -62
O=C(Nc1ccc(CSc2ccccc2)cc1)c1ccco1	aSyn UTR act -125
O=C(NC(c1ccccc1)c1cc(Cl)c2cccnc2c1O)c1cccnc1 (stereo not drawn)	none
Cc1cc(CN(C)C(=O)c2cc(COc3ccc(F)cc3Cl)on2)n[nH]1	aSyn UTR act -75
O=C(Nc1nnc(-c2ccccc2F)s1)Nc1ccccc1F	aSyn UTR act -155
C/C(=N/NC(=O)c1ccccc1)C1=C(O)CC(C)(C)CC1=O	aSyn UTR act -95
COc1ccc(/C=N/NC(=O)c2cc3c(OC)ccc(OC)c3[nH]2)cc1O	none
O=c1[nH]c(-c2cccnc2)nc2sc(-c3ccccc3)cc12	aSyn UTR act -119
